Experimental data published in PubChem BioAssay (Tox21).
Records with an inconclusive call do not appear. Where a call stands in place of a potency, no number is given. Activity calls are given as the source filed them. Calls follow the shape of the dose curve; as a rule, active = well fitted cell-killing curve with a large enough effect in the repeat runs; inconclusive = weak or mixed curves, or effect the other way; inactive = no such curve, though single readings can be large or run the other way.

Experiment: qHTS assay to identify small molecule agonists of the vitamin D receptor (VDR) signaling pathway - cell viability counter screen (AID 743224); also: nearly all actives have a fitted effect of over 50% in size
Settings: VDR-bla HEK293T viability, CellTiter-Glo luminescence, 16 h; series mostly up to 62.6 µM
Excerpt: U.S. Tox21 Program National Center for Advancing Translational Sciences [NCATS] NIH Chemical Genomics Center [NCGC] U.S. Environmental Protection Agency [EPA] National Institutes of Environmental Health Sciences [NIEHS] National Toxicology Program [NTP] U.S. Food and Drug Administration [FDA] Tox21 Assay Overview: The vitamin D receptor (VDR), a member of nuclear hormone receptor superfamily, plays a critical role in calcium homeostasis and bone metabolism. It is also involved in cell differentiation and growth, and thrombogenicity. […] The cytotoxicity of the Tox21 compound library against the VDR-bla cell line was tested in parallel by measuring the cell viability using CellTiter-Glo assay (Promega, Madison, WI) in the same wells.
Tox21 Assay Protocol Summary: VDR-bla cells were dispensed at 2,000 cells/6 uL/well into black wall/clear-bottom 1536-well plates using a Multidrop Combi (Thermo Fisher Scientific, Waltham, MA) dispenser. After the assay plates were incubated at a 37C and 5% CO2 for 4 h, 23 nL of compounds dissolved in DMSO, positive controls or DMSO only was transferred to the assay plate by a Pintool station (Kalypsys, San Diego, CA). The plates were incubated at 37C and 5% CO2 for 16 h. After 1 uL of LiveBLAzerTM B/G FRET substrate was added using a Bioraptr Flying Reagent Dispenser (FRD) workstation (Beckman Coulter, Indianapolis, IN, USA), the plates were incubated at room temperature for 2 h, and fluorescence intensity was measured by an Envision plate reader (PerkinElmer, Shelton, CT). For cell viability readout that measures cytotoxicity, 3 ul/well of CellTiter-Glo reagent was added into the assay plates using a FRD. After 30 min incubation at room temperature, the luminescence intensity in the plates was measured using a ViewLux (PerkinElmer) plate reader.
For `O=C(O)CCCCCCCCCCC(=O)O`, the Potency was “inactive”. For `Nc1cc([N+](=O)[O-])ccc1O`, the Potency was “inactive”. In the case of `CCCSc1ccc2nc(NC(=O)OC)[nH]c2c1`, the Potency is reported as “inactive”. In the case of `O=C(O)c1cc(=O)c2c(OCC(O)COc3cccc4oc(C(=O)O)cc(=O)c34)cccc2o1`, the Potency is reported as “inactive”. In the case of `c1c[nH]cn1`, the Potency is reported as “inactive”. In the case of `O=C(OCCOCCOC(=O)c1ccccc1)c1ccccc1`, the Potency is reported as “inactive”. In the case of `O=C(O)c1cc(O)c(O)c(O)c1`, the Potency is reported as “inactive”. In the case of `CCCCC(CC)COC(=O)C(C#N)=C(c1ccccc1)c1ccccc1` (stereo not given), the Potency is reported as “inactive”. For `Nc1ccccc1[N+](=O)[O-]`, the Potency was “inactive”. With `O=S1(=O)CC=CC1` the Potency was “inactive”. With `CCCCC(CC)COC(=O)CCCCC(=O)OCC(CC)CCCC` (stereo not given) the Potency was “inactive”. In the case of `COc1cc(Cc2cnc(N)nc2N)cc(OC)c1OC`, the Potency is reported as “inactive”. In the case of `CCCCCCCCC/C=C/CC1CC(=O)OC1=O` (stereo not given), the Potency is reported as “inactive”. In the case of `C#C[C@]1(O)CC[C@H]2[C@@H]3CCC4=CC(=O)CC[C@@H]4[C@H]3CC[C@@]21C`, the Potency is reported as “inactive”. In the case of `CC1=CC(=O)NS(=O)(=O)O1`, the Potency is reported as “inactive”. In the case of `Cc1cnc(C(=O)NCCc2ccc(S(=O)(=O)NC(=O)NC3CCCCC3)cc2)cn1`, the Potency is reported as “inactive”. In the case of `CN(C)CCC(c1ccccc1)c1ccccn1` (stereo not given), the Potency is reported as “inactive”. For `O=C(O)CCCC[C@@H]1SC[C@@H]2NC(=O)N[C@@H]21`, the Potency was “inactive”. In the case of `CCCCCC1=CCCC1=O`, the Potency is reported as “inactive”. For `CCCCCC/C(C=O)=C\c1ccccc1`, the Potency was “inactive”. With `NNc1nncc2ccccc12` the Potency was “inactive”. For `O=S(=O)(O)c1ccc2ccccc2c1`, the Potency was “inactive”. In the case of `CCCCCCCCCC`, the Potency is reported as “inactive”. With `O=c1[nH]nnc2ccccc12` the Potency was “inactive”. In the case of `COS(C)(=O)=O`, the Potency is reported as “inactive”. In the case of `CC(C)(C)[C@@H](O)[C@@H](Cc1ccc(Cl)cc1)n1cncn1`, the Potency is reported as “inactive”. For `O=C1CCC(N2C(=O)c3ccccc3C2=O)C(=O)N1` (stereo not given), the Potency was “inactive”. With `Cc1cc(C)c(C)cc1C` the Potency was “inactive”. For `FC(F)(F)c1ccc(Cl)c(Cl)c1`, the Potency was “inactive”. For `CCCC(C)=O`, the Potency was “inactive”. In the case of `CC1CCC(C(C)C)C(O)C1` (stereo not given), the Potency is reported as “inactive”. For `CCCCC(CC)CO` (stereo not given), the Potency was “inactive”. In the case of `CC(C)(N)CO`, the Potency is reported as “inactive”. With `OCCOCCOCCO` the Potency was “inactive”. With `O=c1[nH]c(=O)n([C@H]2CCCO2)cc1F` the Potency was “inactive”. For `CN(C)CCOCCN(C)C`, the Potency was “inactive”. In the case of `COCCCOc1ccnc(CS(=O)c2nc3ccccc3[nH]2)c1C` (stereo not given), the Potency is reported as “inactive”. For `C=C(C)C(=O)Nc1ccc(Cl)c(Cl)c1`, the Potency was “inactive”. For `Cc1ccc(N(C)C)cc1`, the Potency was “inactive”. For `CC(=O)c1ccccc1`, the Potency was “inactive”.
